These results are taken from PubChem BioAssay (NCATS).

A number with no mark means an inactive call. Calls follow the shape of the dose curve; as a rule, active = well fitted activation curve with a large enough effect; inconclusive = small, poorly fitted or top-dose-only effect; inactive = no such curve, though single readings can be large or run the other way.

In this assay the target is Cytochrome P450 3A4 (Homo sapiens) (UniProt P08684). In words: qHTS Assay for Activators of Cytochrome P450 3A4 (AID 885). Also: nearly all actives have a fitted effect of over 65% in size. As to conditions: recombinant CYP3A4, Luciferin-PPXE luminescence, 60 min; series mostly up to 57.1 µM; activity change, positive = activation: at the top concentration. The essentials: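 CYP3A4 activity: Luciferin-PPXE O-dealkylation, 25uM substrate, 200mM KPO4, RT throughout. Read-out is luciferase luminescence; higher values reflect activation.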
Sequence of Cytochrome P450 3A4 (Homo sapiens) (P08684 whole entry, looked up): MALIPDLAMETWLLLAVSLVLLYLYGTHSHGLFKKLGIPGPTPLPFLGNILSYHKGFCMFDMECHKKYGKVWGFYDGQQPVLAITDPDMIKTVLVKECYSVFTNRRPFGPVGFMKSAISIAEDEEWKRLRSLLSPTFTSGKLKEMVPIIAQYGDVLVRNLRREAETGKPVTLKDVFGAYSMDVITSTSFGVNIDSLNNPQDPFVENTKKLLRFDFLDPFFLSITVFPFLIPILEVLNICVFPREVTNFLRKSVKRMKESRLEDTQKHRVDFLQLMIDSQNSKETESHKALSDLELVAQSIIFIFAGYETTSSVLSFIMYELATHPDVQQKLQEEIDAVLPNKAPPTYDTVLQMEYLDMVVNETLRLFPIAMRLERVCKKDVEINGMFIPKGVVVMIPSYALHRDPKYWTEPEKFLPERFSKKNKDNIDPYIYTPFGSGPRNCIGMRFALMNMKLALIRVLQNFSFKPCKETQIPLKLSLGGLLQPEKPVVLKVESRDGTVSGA
Regarding `O=C1[C@H]2O[C@@H]2[C@@H](O)[C@H]2[C@H]1CCn1c(=O)n(Cc3cc4c(cc3Cl)OCO4)c(=O)n12`, the activity change, positive = activation is -36.7% [at 11.4 µM].

Regarding `FC(F)(F)c1ccc(CN2C[C@@H]3C(c4ccc(Cl)nc4)C4(c5ccccc5)CC3(C4)[C@H]2c2ccccc2)cc1` (some centres not stated), the “activity change, positive = activation” value is -45.7%.

Consider `COC(=O)c1cccc(C23CC4(C2)[C@H](CN(CC2CCCCC2)[C@@H]4c2ccccc2)C3c2ccc(C(F)(F)F)cc2)c1` (some centres not stated), for which the “activity change, positive = activation” value is -57.7%.

In the case of `COC(=O)[C@@H]1CC[C@H](C)[C@@H](c2ccc(C)cc2)N1C(=O)c1ccc(/C=N\O[C@@H](C)CN2CCCc3nc(C)c(C)cc32)cc1`, the activity change, positive = activation is -48.9% [at 11.4 µM].

Consider `COc1ccc(COC(=O)N/N=C2/C[C@@H](O)[C@@H](O)[C@@H]3[C@H]4C(=O)N(c5ccc(F)cc5F)C(=O)[C@@H]4CC[C@@H]23)cc1`, for which the activity change, positive = activation is -42.8% [at 11.4 µM].

For the compound `FC(F)(F)c1ccc(C2[C@H]3CN(Cc4ccc(-c5ccccc5)cc4)[C@H](c4ccccc4)C34CC2(c2cccnc2)C4)cc1` (some centres not stated), the “activity change, positive = activation” value is -54.4%.

Turning to `Cn1c(=O)cc(N)n(Cc2ccccc2)c1=O`, the “activity change, positive = activation” value is -51.2%.

For the compound `FC(F)(F)c1ccc(CN2C[C@@H]3C(c4ccccc4)C4(c5ccccc5)CC3(C4)[C@H]2c2ccccc2)cc1` (some centres not stated), the “activity change, positive = activation” value is -53.9%.

Turning to `COC(=O)c1cccc(C#CC(NP(=O)(c2ccccc2)c2ccccc2)c2ccccc2)c1` (configuration not stated), the “activity change, positive = activation” value is -41.1%.

On to `COC(=O)[C@@H]1C[C@@]2(O)[C@@H](O)[C@@H](O)[C@@H](O)C[C@H]2N1CC1CCCCC1`, for which the “activity change, positive = activation” value is -36.1%.

With `CCC1=C(OC(=O)N(CC)CC)N2C(=O)OC(=NCCOC)[C@]2(C)[C@H]2C1=CC[C@H]1C(=O)NC(=O)[C@H]12`, the “activity change, positive = activation” value is -54.3%.

As for `CO[C@@H]1/C=C\CC(=O)N[C@@H](C)C(=O)OC[C@@H](OC)[C@H](C)/C=C\CC(=O)OC[C@H]1C`, the activity change, positive = activation was -36.7% [at 11.4 µM].

`N#CCC(=O)NC(=O)NCC1CC1`: the “activity change, positive = activation” value was -36.4%.

With `C[C@@H](c1ccccc1)N1C(=O)[C@H]2[C@H]3[C@H](O)[C@H](O)C/C(=N/OCc4ccccc4)[C@H]3CC[C@@H]2C1=O`, the activity change, positive = activation is -40.9% [at 11.4 µM].

With `CCC1=C2CC[C@H]3C(=O)NC(=O)[C@H]3[C@H]2[C@@]2(Cc3ccccc3)C(=NCC(=O)OC)OC(=O)N2C1=O`, the “activity change, positive = activation” value is -56.7%.

Take `CCC1=C(OC(=O)N(CC)CC)N2C(=O)OC(=NCCOC)[C@]2(C)[C@H]2C1=CC[C@H]1C(=O)N(C)C(=O)[C@H]12`: the “activity change, positive = activation” value was -59.6%.

Regarding `O=C1[C@H]2[C@H]3[C@H](O)[C@H](O)C/C(=N/OC[C@@H](O)COCc4ccco4)[C@H]3CC[C@@H]2C(=O)N1c1cccc(Oc2ccccc2)c1`, the activity change, positive = activation was -40.2% [at 11.4 µM].

Consider `COC(=O)CNC(=O)C1(C)C=CC2(CCCCC2)N1C(C)=O` (configuration not stated), for which the “activity change, positive = activation” value was -35.3%.

As for `O=C1[C@@H]2[C@H]3[C@H](O)[C@H](O)C/C(=N/OCc4ccccc4)[C@H]3CC[C@H]2C(=O)N1c1ccc(F)cc1F`, the activity change, positive = activation is -34.3% [at 11.4 µM].

On to `CCC1=C2CC[C@H]3C(=O)N(CC(=O)OC)C(=O)[C@H]3[C@H]2[C@@]2(C)C(=O)N(CC3CC3)C(=O)N2C1=O`, for which the “activity change, positive = activation” value is -52.9%.

As to `CC(=O)O[C@H]1C2=CO[C@H](C)[C@H]3[C@H]4C5=C([C@H](O)[C@H]6O[C@@H]6C5=O)[C@H](O[C@H]4C)[C@@]23C(=O)[C@H]2O[C@@H]21`, the activity change, positive = activation is -42.7% [at 11.4 µM].

Turning to `C[C@H]1CC[C@H]2C(=O)N3[C@H](c4ccc(Br)cc4)[C@@H](C)CC[C@H]3C(=O)N2[C@@H]1c1ccc(Br)cc1`, the activity change, positive = activation was -43.1% [at 11.4 µM].

Take `CC(C)CO/N=C1/C[C@@H](O)[C@@H](O)[C@@H]2[C@@H]3C(=O)N([C@@H](C)c4ccccc4)C(=O)[C@H]3CC[C@H]12`: the activity change, positive = activation is -46.1% [at 11.4 µM].

For `CCc1cc2c(nc1CC)CCN(CC/C(C)=N/OCC[C@@H]1C=C[C@H](OC(C)=O)[C@H](COC(C)=O)O1)C2`, the activity change, positive = activation is -32.1% [at 11.4 µM].

Turning to `COC(=O)[C@@H]1C[C@@]2(O)[C@H](O)[C@H](O)[C@H](O)C[C@H]2N1Cc1ccc(C(F)(F)F)cc1`, the “activity change, positive = activation” value was -51.1%.

Regarding `Cn1c(N)c(C(=O)COC(=O)c2cc(C(F)(F)F)nc3ccccc23)c(=O)n(Cc2ccccc2)c1=O`, the “activity change, positive = activation” value is -46.7%.

As to `CO[C@@H]1COC(=O)[C@H](COCc2ccccc2)NC(=O)C/C=C\[C@@H](C)[C@H](OC)COC(=O)[C@@H](C)NC(=O)C/C=C\[C@H]1C`, the activity change, positive = activation is -36.6% [at 11.4 µM].
